Screen size: about 6,700 compounds; about 20 (0.3%) were called active.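 Rule for the calls: active = mean percent activation in the counterscreen above 29.09%; inactive = the rest.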 Only a selection was taken, and actives are over-represented in it overall.
target: Glucose-dependent insulinotropic receptor (Homo sapiens) (UniProt Q8TDV5); assay: GPR119 activators in beta-arrestin cells, counter-screen for GPR151 activator project, cell-based, PathHunter beta-arrestin, luminescence, triplicate (AID 1508611); settings: 90 min, at 11.2 µM, stronger effect = higher value, 0 = compound-well median, 100 = enzyme-acceptor control;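 note: counterscreen on off-target GPR119 to flag nonselective hits from the GPR151 activator screen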
Sequence (Q8TDV5 whole entry, looked up): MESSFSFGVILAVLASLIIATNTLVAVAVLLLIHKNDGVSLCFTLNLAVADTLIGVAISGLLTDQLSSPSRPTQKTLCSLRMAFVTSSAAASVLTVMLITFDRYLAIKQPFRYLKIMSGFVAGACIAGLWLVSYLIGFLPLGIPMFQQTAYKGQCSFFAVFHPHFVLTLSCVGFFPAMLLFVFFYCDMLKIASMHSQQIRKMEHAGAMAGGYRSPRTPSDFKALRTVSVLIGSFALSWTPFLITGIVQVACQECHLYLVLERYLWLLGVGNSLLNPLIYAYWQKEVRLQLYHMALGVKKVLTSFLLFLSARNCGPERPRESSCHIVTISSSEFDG

SMILES	activation
O=C(COc1ccc(S(=O)(=O)NCCc2ccccc2)cc1)NC1CC1	-10.3% (inactive)
CC(=O)Nc1nnc(CCOCC(C)OCCc2nnc(NC(C)=O)s2)s1 (stereo not given)	12.3% (inactive)
Cc1nc(-c2cccc(NC(=O)C3CC(=O)c4ccccc43)c2)cs1 (stereo not given)	4.74% (inactive)
C=CCN(c1ccc(C(=O)Nc2ccc(OCc3ccccc3)cc2)cc1)S(C)(=O)=O	-10.1% (inactive)
CC(C)(C)OC(=O)N1CCC[C@H](Cn2cc(C(=O)O)nn2)C1	2% (inactive)
CCCOC(=O)C1=C(C)NC(=O)NC1c1ccc(Br)cc1 (stereo not given)	-8.21% (inactive)
c1cncc(Nc2nc(NC3CC3)c3ncn(C4CCCCC4)c3n2)c1	-7.65% (inactive)
CCCN1C(=O)c2ccc(C(=O)Nc3ccc(C(C)=O)cc3)cc2C1=O	0.52% (inactive)
COc1ccc(OC)c(S(=O)(=O)Oc2ccc(Cl)c3cccnc23)c1	14.7% (inactive)
CCOC(=O)c1sc(NC(=O)CSc2ncccn2)c(C#N)c1C	2.97% (inactive)
NC(=S)N/N=C/c1ccc([N+](=O)[O-])cc1	6.78% (inactive)
C=CCNC(=O)C(=O)NCC1OCCCN1S(=O)(=O)c1ccccc1 (stereo not given)	-6.88% (inactive)
CCSc1nc2sccn2c(=O)c1C(=O)NC(Cc1ccccn1)C(F)(F)F (stereo not given)	-3.52% (inactive)
CCc1ccc(-n2c(C)c(C)n3c4c(=O)n(CC)c(=O)n(C)c4nc23)cc1	-2.08% (inactive)
CC(C)C(=O)NNS(=O)(=O)c1ccc([N+](=O)[O-])cc1	0.04% (inactive)
CC(C)(C)C1(O)CCN2C[C@H]3c4ccccc4CCc4cccc(c43)[C@@H]2C1 (stereo not given in full)	2.66% (inactive)
O=C(NCc1ccsc1)c1ccc(-n2cccc2)cc1	-3.28% (inactive)
O=C(CN1C(=O)S/C(=C\c2ccc(Cl)s2)C1=O)Nc1ccccc1F	-11% (inactive)
O=C(NCCOc1ccccc1)c1cnc(N2CCN(c3ccccn3)CC2)s1	1.31% (inactive)
O=C(Cn1c(=O)n(Cc2cccs2)c(=O)c2cccnc21)Nc1ccc(F)cc1	-1.72% (inactive)
COc1ccc2c(c1)C=C(CN1CCN(CC3CCCCC3)C(CCO)C1)CO2 (stereo not given)	10.3% (inactive)
Cc1nc2nc(SCc3ccc([N+](=O)[O-])cc3)nn2c(C)c1Cc1c(F)cccc1Cl	15.8% (inactive)
CC1(C(=O)Nc2cccc(C(F)(F)F)c2)CC2c3ccccc3C1c1ccccc12 (stereo not given)	0.35% (inactive)
O=CN1CCN(CCC(=O)Nc2ccccc2)CC1	-6.54% (inactive)
CCOC(=O)c1cccc(NC(=O)CCCOc2ccc(OC)cc2)c1	-2.39% (inactive)
